# Literature values, collected in PubChem BioAssay AID977611.
# Among all 3,900 compounds or so, about 3,900 (100%) were called active. The limit is not given here; nearly all actives have Kd up to about 4200 µM. So high a share suggests a set chosen from earlier hits. Some of the results follow. Where a SMILES comes first, the peptide text is derived from it. Non-standard residues stand in square brackets, D forms with d. Square brackets hold non-standard residues; d marks the D form. Residues, ends and D or L forms follow the SMILES beside them. Peptide text beside a SMILES is read from it. [ ]: non-standard residue; d: D form. Orn(CH(NH2)2) = NC(N)NCCC[C@H](N)C(=O)O
# Assay: PubChem AID 977611
# Conditions: PDB protein-ligand complexes, literature Kd
compound,measurement,setting,value
H-PLYTSPSLPNITLGLP-OH,Kd,"protein: DNA-binding protein RFXANK, PDB entry 3uxg",109000 nM (active)
Ac-LPLYTSPSLPNITLGLP-OH,Kd,"protein: Ankyrin Repeat Domains of Human ANKRA2, PDB entry 3v31",1600 nM (active)
CC[C@H](C)[C@H](NC(=O)[C@@H]1CCCN1C(=O)[C@H](CC(C)C)NC(=O)[C@@H](NC(=O)[C@H](CO)NC(=O)CN)[C@@H](C)O)C(=O)N1CCC[C@H]1C(=O)NCC(=O)N[C@H](C(=O)N1CCC[C@H]1C(=O)N1CCC[C@H]1C(=O)N1CCC[C@H]1C(=O)N[C@@H](CC(N)=O)C(=O)N[C@@H](Cc1ccc(O)cc1)C(=O)N[C@@H](CC(=O)O)C(=O)N[C@@H](CO)C(=O)N[C@@H](CC(C)C)C(=O)O)[C@@H](C)O (H-GSTLPIPGTPPPNYDSL-OH),Kd,"protein: Ubiquitin ligase Nedd4( WW? domain), PDB entry 1i5h",53000 nM (active)
H-NPGLAYGNPYS-OH,Kd,"protein: Galectin-8, PDB entry 4gxl",5200 nM (active)
H-TCIYNPLFGS-OH,Kd,"protein: Sorting nexin-17 SNX17, PDB entry 4tkn",1300 nM (active)
CCC(=O)C(=O)O,Kd,"protein: 4-HYDROXY-2-OXO-HEPTANE-1,7-DIOATE ALDOLASE, PDB entry 4b5t",470000 nM (active)
CC(=O)N[C@H]1/C(=N/OC(=O)Nc2ccccc2)O[C@H](CO)[C@@H](O)[C@@H]1O,Kd,"protein: BETA-N-ACETYLHEXOSAMINIDASE, PDB entry 4azb",57.7 nM (active)
same,Kd,"protein: BETA-N-ACETYLHEXOSAMINIDASE, PDB entry 4azg",79 nM (active)
same,Kd,"protein: BETA-N-ACETYLHEXOSAMINIDASE, PDB entry 4azi",35.6 nM (active)
COc1ccc(C[C@H](NC(=O)[C@@H](C)NC(=O)CN2CCOCC2)C(=O)N[C@@H](Cc2ccccc2)[C@@H](O)[C@H](C)CO)cc1,Kd,"protein: yCP, PDB entry 4qlv",14 nM (active)
CCC[C@H](COc1ccc(-c2nc3ccccc3n2Cc2ccccc2)cc1)n1c(-c2ccccc2)nc2ccccc21,Kd,"protein: Retinal rod rhodopsin-sensitive cGMP 3',5'-cyclic phosphodiesterase subunit delta, PDB entry 4jvb",39 nM (active)
CSCC[C@H](NC(=O)[C@H](CCC(=O)O)NC(=O)[C@H](CCCNC(N)N)NC(=O)[C@@H](N)Cc1cnc[nH]1)C(=O)N[C@@H](C)C(=O)N[C@H](C(=O)N[C@@H](CC(=O)O)C(=O)N[C@@H](CS)C(=O)N1CCC[C@H]1C(=O)O)C(C)C (H-H[Orn(CH(NH2)2)]EMAVDCP-OH),Kd,"protein: Par-6 PDZ domain, PDB entry 1x8s",8000 nM (active)
H-GSLLRVQAHIRKKMV-OH,Kd,"protein: Myosin A tail domain interacting protein MTIP-delta60, PDB entry 4r1e",52 nM (active)
C[C@H](NC(=O)CN)C(=O)N[C@@H](Cc1ccccc1)C(=O)N[C@@H](Cc1ccccc1)C(=O)N[C@@H](CO)C(=O)N[C@@H](C)C(=O)N[C@@H](CCCNC(N)N)C(=O)NCC(=O)N[C@@H](Cc1cnc[nH]1)C(=O)N[C@@H](CCCNC(N)N)C(=O)N1CCC[C@H]1C(=O)O (H-GAFFSA[Orn(CH(NH2)2)]GH[Orn(CH(NH2)2)]P-OH),Kd,"protein: fibrinogen-binding protein SdrG, PDB entry 1r17",379 nM (active)
CC[C@H](C)[C@H](NC(=O)[C@@H]1CCCN1C(=O)[C@H](CCCNC(N)N)NC(=O)[C@@H]1CCCN1C(=O)[C@H](Cc1cnc[nH]1)NC(=O)[C@@H](N)CO)C(=O)N[C@@H](CCCNC(N)N)C(=O)N[C@H](C(=O)O)C(C)C (H-SHP[Orn(CH(NH2)2)]PI[Orn(CH(NH2)2)]V-OH),Kd,"protein: Chaperone protein DnaK, PDB entry 4ezr",6300 nM (active)
CSCC[C@H](NC(=O)[C@H](CCCCN)NC(=O)[C@@H](NC(=O)[C@H](Cc1ccc(O)cc1)NC(=O)[C@@H](NC(=O)CNC(=O)[C@@H](NC(=O)[C@@H](N)[C@@H](C)O)[C@@H](C)O)C(C)C)C(C)C)C(=O)N1CCC[C@H]1C(=O)N1CCC[C@H]1C(=O)O (H-TTGVYVKMPP-OH),Kd,"protein: AP50, PDB entry 1h6e",700 nM (active)
CC(C)C[C@H](NC(=O)[C@H](CCC(=O)O)NC(=O)[C@@H](N)CCCNC(N)N)C(=O)N[C@@H](CC(C)C)C(=O)N1CCC[C@H]1C(=O)N[C@@H](CCC(=O)O)C(=O)N[C@@H](CC(C)C)C(=O)N1CCC[C@H]1C(=O)N[C@@H](Cc1cnc[nH]1)C(=O)N1CCC[C@H]1C(=O)N1CCC[C@H]1C=O (H-[Orn(CH(NH2)2)]ELLPELPHPP-aldehyde),Kd,"protein: MIT domain of Saci1372 (Vps4), PDB entry 2w2u",35000 nM (active)
CC[C@H](C)[C@H](NC(=O)[C@H](CO)NC(=O)[C@H](CCCNC(N)N)NC(=O)CNC(=O)[C@H](C)NC(=O)[C@H](CCC(=O)O)NC(=O)[C@H](CCCCN)NC(=O)[C@@H](NC(=O)[C@@H](NC(=O)[C@H](C)NC(=O)[C@@H](NC(=O)[C@H](CC(C)C)NC(=O)[C@H](CO)NC(=O)CN)C(C)C)[C@@H](C)O)C(C)C)C(=O)N[C@@H](Cc1cnc[nH]1)C(=O)N[C@@H](CCC(=O)O)C(=O)N[C@H](C(=O)N1CCC[C@H]1C(=O)N[C@@H](CCCNC(N)N)C(=O)O)[C@@H](C)CC (H-GSLVATVKEAG[Orn(CH(NH2)2)]SIHEIP[Orn(CH(NH2)2)]-OH),Kd,"protein: the BTB domain from B-cell lymphoma 6 protein(BCL6), PDB entry 1r2b",11400 nM (active)
CSCC[C@H](NC(=O)[C@H](Cc1cnc[nH]1)NC(=O)[C@@H](NC(=O)[C@H](CCCCN)NC(=O)[C@H](C)NC(=O)[C@H](CO)NC(=O)[C@H](C)NC(=O)[C@@H](N)CCCNC(N)N)[C@@H](C)O)C(=O)N[C@@H](Cc1ccc(O)cc1)C(=O)N1CCC[C@H]1C(=O)N[C@H](C(=O)N[C@@H](CCCNC(N)N)C(=O)N[C@@H](CC(N)=O)C(=O)N[C@@H](Cc1ccc(O)cc1)C(=O)N[C@@H](CO)C(=O)N1CCC[C@H]1C(=O)O)C(C)C (H-[Orn(CH(NH2)2)]ASAKTHMYPV[Orn(CH(NH2)2)]NYSP-OH),Kd,"protein: ezrinradixinmoesin (ERM) proteins, PDB entry 2emt",201 nM (active)
